Sampled rows, rich in hits. Any-hit rate of the full collection: about 19%.
DT40 TDP1 no CPT: qHTS for Inhibitors of human tyrosyl-DNA phosphodiesterase 1 (TDP1): qHTS in cells in absence of CPT; DT40 Tdp1-/- hTDP1 cells, no CPT, ATP luminescence, 48 h; actives 15% (n = 420,000); Potency, µM (titrated, usually from 46.2 µM), inactives show top-dose activity change, negative = growth inhibition, most hits filed as inhibitors; AID 686978, 2013; note: potency is the fitted concentration of half-maximal effect; % is set by controls: 0 for no effect and ±100 for the full control effect; nearly all actives have a fitted effect of over 55% in size
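Seeded 400 DT40-hTDP1 cells/well (vehicle DMSO, no 20 nM CPT); pinned compounds; ≥48 hr at 37 °C; CellTiter-Glo luminescence as viability measure.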
SW480 rereplic: DNA re-replication induction in SW480 cells. SW480 DNA re-replication, Hoechst DNA content imaging, 48 h. Potency, µM (titrated, usually from 46.1 µM), for inactives: top-dose re-replication activation, most hits filed as activators. actives 1.8% (n = 340,000). AID 624297; note: potency is the fitted concentration of half-maximal effect; % of control where 0% means no effect; nearly all actives have a fitted effect of over 55% in size
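First, 250 cells per well were seeded. Next, compound or vehicle (23 nL) was pinned in, plates sat 48 hr at 37 C. Finally Hoechst was added for 40 min before fluorescence scanning.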
MCF10A rerep: DNA re-replication induction in MCF 10a cells | Potency, µM (top dose mostly 46.1 µM), inactives show top-dose activity, positive = re-replication, actives largely listed as activators | AID 624296 | MCF 10A DNA re-replication, Hoechst nuclear intensity, 48 h | actives 2.9% (n = 350,000); note: potency is the fitted concentration of half-maximal effect; % of control where 0% means no effect; nearly all actives have a fitted effect of over 50% in size
IL1B secr inh: blocks inflammasome-driven IL-1 beta release; actives 4.7% (n = 360,000); activity change, % at 57.5 µM; THP-1 LPS/ATP IL-1B secretion, AlphaLISA, 16 h; active compounds read low; AID 743279; in the data active = activity change below about -50%; inconclusive = mostly about -30% to -49%; note: % is set by controls: 0 for no effect and ±100 for the full control effect
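THP-1 cells pretreated 1 hr with compounds (up to 57.5 uM final), then stimulated with LPS (250 ng/mL final) plus ATP (1.25 mM final); secreted IL-1B measured by AlphaLISA after 16 hr, decreased signal indicating inhibition.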
TDP1 cell CPT: DT40-hTDP1 cell growth loss with CPT; chicken DT40 Tdp1-/-;hTDP1 cells + 20 nM CPT, ATP luminescence, 48 h; Potency, µM (highest dose often 46.2 µM), without a hit: at the top dose activity change, negative = growth inhibition, hits mostly inhibitors; actives 12% (n = 420,000); AID 686979; note: potency is the fitted concentration of half-maximal effect; % is set by controls: 0 for no effect and ±100 for the full control effect; nearly all actives have a fitted effect of over 55% in size
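Cell growth measured by CellTiter-Glo luminescence after a minimum 48 h, 37 C compound exposure with 20 nM CPT in Tdp1-knockout DT40 cells stably expressing hTDP1, seeded 400/well; qHTS titration format.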
Chronic BCR inh: chronic active BCR signaling inhibition; ABC-DLBCL IkBa-CBG/CBR reporter, luminescence ratio, 4 h; Potency, µM (top dose mostly 46.1 µM), for the others: at the top dose activity change, negative = inhibition, most hits filed as inhibitors; actives 0.05% (n = 340,000); AID 493014; active = well fitted inhibition curve with a large enough effect in the signal ratio, with a control signal flat, not every such curve was filed as active; inconclusive = small, poorly fitted or top-dose-only effect, or effect the other way, or a change in a side signal; the % refers to the signal ratio;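 note: potency is the fitted concentration of half-maximal effect; plate controls were basal doxycycline-induced cells for no effect and cells given 10 µM MG132 for full effect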
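Compounds up to 46 uM were incubated four hours with TMD8 cells whose green CBG68 luciferase is fused to IkappaBalpha; red CBR luminescence normalised the signal, and concentration-effect curves were fitted to fusion, red and ratio data.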
* hit, by the source's call; i = inactive; ? = inconclusive; nt = no result given; [ ] = another dose, or the depositor's remark. Unless noted, calls come from the whole dose curve; as a rule, active = well fitted curve in the direction sought with a large enough effect; inconclusive = small, poorly fitted or top-dose-only effect, or another doubt; inactive = no such curve, though single readings can be large; an effect the other way counts as inactive or inconclusive.

SMILES	DT40 TDP1 no CPT	SW480 rereplic	MCF10A rerep	IL1B secr inh	TDP1 cell CPT	Chronic BCR inh
CCOC(=O)c1nc2sc3c(c2c(=O)[nH]1)CCCC3	-6%	-127%	3%	-7	-3%	3%
COc1ccc(CCNC(=O)C(=O)NCC(c2ccco2)S(=O)(=O)c2ccccc2)cc1OC (stereo not drawn)	?	nt	nt	nt	-28%	-8%
CCCCc1c(-c2cccc(OC)c2)ncn1CCc1ccccc1OC	18µM*	nt	nt	-96*	15µM*	nt
CC(C)(C)C(=O)c1c(N)[nH]c(C(=O)c2ccccc2)c1-c1cc2ccccc2nc1Cl	?	nt	nt	5	-3%	nt
Cc1ccc(OCc2nnc(SCC(=O)O)n2-c2ccccc2)cc1	5%	-3%	3%	0	7%	nt
N#Cc1c(-c2cccnc2)cc(-c2ccccc2)nc1N	?	?	14%	0	-1%	?
COc1ccc(CSc2nc3ccncc3n2CC(=O)Nc2ccc(C)c(F)c2)cc1	-15%	nt	nt	nt	-28%	nt
O=C(NCc1ccccn1)c1cnn(-c2nccc(-c3ccccc3F)n2)c1C1CC1	-15%	nt	nt	nt	-7%[9.04 µM]	nt
O=C(Nc1nnc([C@@H]2C[C@H](O)[C@@H](CO)O2)s1)c1cccc(OC(F)(F)F)c1	-20%	nt	nt	5	0%	nt
COc1cc(NC(=O)c2ccccc2F)c(OC)cc1NC(=O)CN1CCCCC1	16µM*	-18%	?	-57*	?	?
Cc1nn(-c2ccccc2)c(C)c1C(=O)OC(C)C(=O)NC1CCCCC1 (stereo not drawn)	10µM*	5%	?	?	16µM*	?
Cc1c(C)c2c(c(C)c1O)CCC(C)(C(=O)O)O2 (stereo not drawn)	-16%	-53%	-20%	0	-19%	11%
COc1ccc(S(=O)(=O)N2CCC(C(=O)N[C@H](C(=O)N3CCCCCC3)C(C)C)CC2)cc1	-5%	8%	6%	0	?	5%
O=C1c2ccccc2C(Nc2ccc3c(c2)OCO3)N1Cc1ccc2c(c1)OCO2 (stereo not drawn)	15µM*	6%	-1%	-17	?	5%
CN(Cc1ccc(F)cc1)C(=O)c1cccc(OCc2ccccc2)c1	?	-2%	8%	-54*	?	8%
CC1Cc2cc(S(=O)(=O)CCC(=O)NCc3ccccc3Cl)ccc2N1C(=O)C1CC1 (stereo not drawn)	7.3µM*	nt	nt	nt	7.3µM*	nt
c1ccc(-n2nnnc2-c2cccc3ccccc23)cc1	4.6µM*	5.8µM*	23µM*	30	3.7µM*	nt
O=C(O)c1ccc(Cl)c(S(=O)(=O)N(Cc2ccccc2)c2ccccc2)c1	8%	1%	9%	47	3%	4%
COc1ccc([C@H]2N[C@]3(CCCN(Cc4ccco4)C3=O)[C@H]3C(=O)N(Cc4ccccc4)C(=O)[C@@H]23)cc1	-13%	nt	nt	-15	3%	nt
CN(C)c1ccc(-c2ccnc3c2CC(C)(C(=O)NCc2cccs2)O3)cc1 (stereo not drawn)	13µM*	nt	nt	11	16µM*	nt
COC(=O)[C@@]12C[C@@H](CC(=O)N3CCC(c4ccccc4)CC3)C(=O)N(Cc3ccco3)C1=CCC(C)(C)C2	?	nt	nt	-8	?	nt
O=C(NCc1cccnc1)c1cc(C2CCCCN2C(=O)c2ccc3ccccc3c2)on1 (stereo not drawn)	?	nt	nt	-4	?	nt
CCOc1cccc2sc(=NC(=O)c3ccco3)n(CC(=O)OC)c12	15µM*	0%	10%	-18	?	?
O=C(NNC(=O)c1ccccc1OCc1ccccc1)c1ccccc1F	-18%	-8%	3%	-14	-1%	?
CC(C)c1nc2ccc(C(=O)NCc3ccc(F)cc3)cc2o1	?	nt	nt	nt	-26%	nt
SMILES	DT40 TDP1 no CPT	SW480 rereplic	MCF10A rerep	IL1B secr inh	TDP1 cell CPT	Chronic BCR inh
C=CCc1cccc(Cl)c1OCCCNC1CCCC1	18µM*	-3%	2%	-28	23µM*	-9%
CC1CN(S(=O)(=O)c2ccc(CN3C(=O)c4cccnc4C3=O)s2)c2ccccc2O1 (stereo not drawn)	7%	?	1%	0	-18%	-7%
O=C(O)CCNC(=O)c1ccc(NC(=O)Cc2ccc(Cl)cc2)cc1	-11%	10%	-8%	0	14%	-17%
CSc1ncccc1C(=O)OCC(=O)NC(C)CCc1ccccc1 (stereo not drawn)	-8%	-11%	?	17	1%	-6%
O=C(Nc1cccnc1)C1(F)C(F)(F)C(F)(F)C(F)(F)C(F)(F)C1(F)F	?	-4%	14%	-67*	?	-2%
COc1ccc(S(=O)(=O)N2CCCCCC2)cc1C(=O)N(C)CC(=O)Nc1c(Cl)cccc1Cl	?	-1%	2%	-9	?	-7%
CCCCc1c(C)[nH]c(=S)[nH]c1=O	2%	-5%	0%	0	9%	-10%
CCOC(=O)c1c(C)c(-c2ccccc2)n(CC(=O)Nc2cccc(C)c2C)c1C	15µM*	nt	nt	nt	13µM*	nt
Cc1nn(-c2cccc(Cl)c2)c2nc(-c3ccco3)cc(C(=O)O)c12	-25%	-5%	15µM*	8	-21%	-3%
CCCCCN(C(=O)CN1CCC(Cc2ccccc2)CC1)c1c(N)n(CCCC)c(=O)[nH]c1=O	?	?	?	-78*	-30%	4%
COc1cccc(/C=N/NC(=O)c2cc3c(OC)cccc3[nH]2)c1OC	7.3µM*	-4%	?	-20	-19%	?
O=C(COc1ccc(Cl)cc1)Nc1cccc(-c2ccc3nncn3n2)c1	16µM*	0%	7%	-18	-25%	0%
CN1C=CC(=C2C(=O)c3ccccc3C2=O)C=C1	nt	nt	nt	nt	nt	11%
CC(=O)Nc1ccc(S(=O)(=O)Nc2cccn(Cc3ccc(C)cc3)c2=O)cc1	?	?	?	20	?	2%
Cc1ccc(/C=N/NC(=O)c2nnn(-c3nonc3N)c2-c2ccc3c(c2)OCO3)s1	-21%	3%	2%	5	-11%	11%
